Compounds with a hit are over-represented: about 5.6% of the library has one in this group of screens.
PKM2 act = increases activity of human pyruvate kinase M2; AID 1631; purified PKM2, Kinase-Glo ATP luminescence, activation; response scale: 0% is enzyme alone, no compound; Potency, µM (highest dose often 57.5 µM), actives largely listed as activators; P14618; 260,000 compounds, 0.34% hits; further: nearly all actives have a fitted effect of over 55% in size
Target sequence (P14618 whole entry, looked up): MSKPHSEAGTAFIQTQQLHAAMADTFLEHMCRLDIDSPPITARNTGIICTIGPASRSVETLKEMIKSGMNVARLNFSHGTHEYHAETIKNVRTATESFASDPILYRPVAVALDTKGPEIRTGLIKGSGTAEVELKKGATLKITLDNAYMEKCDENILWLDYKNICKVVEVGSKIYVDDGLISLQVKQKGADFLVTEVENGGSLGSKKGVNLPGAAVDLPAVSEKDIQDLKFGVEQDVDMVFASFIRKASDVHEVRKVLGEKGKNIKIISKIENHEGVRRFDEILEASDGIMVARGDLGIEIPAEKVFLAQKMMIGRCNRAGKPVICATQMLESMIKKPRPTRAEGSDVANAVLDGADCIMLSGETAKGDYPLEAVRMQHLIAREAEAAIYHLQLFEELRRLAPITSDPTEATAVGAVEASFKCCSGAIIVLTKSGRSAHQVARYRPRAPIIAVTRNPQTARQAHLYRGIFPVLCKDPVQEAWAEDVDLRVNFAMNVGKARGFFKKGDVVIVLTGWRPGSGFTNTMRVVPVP
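Purified hPK-M2 (>95%) run at intermediate activity with 0.1 mM ADP and 0.5 mM PEP in 50 mM imidazole pH 7.2, KCl, MgCl2; 1 h room temperature. ATP formed read by Kinase-Glo luminescence; normalized to uninhibited and no-enzyme controls.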
CtBP-E1A inh = CtBP/E1A binding inhibition; AlphaScreen GST-E1A/His-CtBP binding, 1536-well; active compounds read low; activity change, % (no concentration beside the values); 340,000 compounds, 0.49% hits; AID 651724; in the data active means activity change below about -65%; inconclusive means mostly about -30% to -63%
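Homogeneous bead-based format: GST-tagged E1A captured on glutathione donor beads, His-tagged CtBP on nickel acceptor beads; compounds precede bead addition by 2 h at 37 °C.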
Six1-Eya2 inh = blocks human Six1 binding to Eya2; AlphaScreen GST-Six1/His-Eya2 binding, biochemical; active compounds read low; activity change, % (no concentration beside the values); Q15475+O00167; 360,000 compounds, 0.56% hits; AID 651725; in the data active means activity change below about -65%; inconclusive means mostly about -30% to -63%
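AlphaScreen with GST-Six1 and His-Eya2 (5X mix: 250 nM and 500 nM), glutathione donor and nickel acceptor beads; buffer 50 mM Tris pH 8.0, 300 mM NaCl, 1 mM TCEP; 1 h at 37 C in the dark.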
RORg inh = ROR gamma (mouse) transcription inhibition. Potency, µM (highest dose often 53.6 µM), most hits filed as inhibitors. 310,000 compounds, 5.4% hits. Drosophila S2 Gal4-RORgamma UAS-luciferase reporter, 20 h; further: nearly all actives have a fitted effect of over 60% in size
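Drosophila Schneider cells stably carrying a metallothionein-driven Gal4 DBD–ROR gamma fusion and a UAS-Photinus luciferase reporter were exposed to compound for 1 hr, then induced with copper sulfate (700 uM final) for 20 hr at ambient temperature before luminescence reading.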
VP16 counter = Gal4-VP16 reporter inhibition counter-screen; Drosophila S2 Gal4-VP16 UAS-luciferase, luminescence, 20 h; Potency, µM (doses to about 53.6 µM), most hits filed as inhibitors; 310,000 compounds, 3.5% hits; AID 2546;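 further: Gal4-VP16 expression switched on by copper sulfate through the metallothionein promoter; nearly all actives have a fitted effect of over 50% in size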
Hits are given with their value; . = inactive; ? = inconclusive; / = no result given; [ ] = dose if it differs, or a comment. Unless noted, the call rests on the fitted dose curve; in most records, active means well fitted curve in the direction sought with a large enough effect; inconclusive means small, poorly fitted or top-dose-only effect, or another doubt; inactive means no such curve, though single readings can be large; an effect the other way counts as inactive or inconclusive.

SMILES | PKM2 act | CtBP-E1A inh | Six1-Eya2 inh | RORg inh | VP16 counter
COc1cc(C=NNc2ccccc2)ccc1OC(=O)c1ccccc1 | / | . | . | / | /
CC1CN(C(=O)CCC(=O)N2CCN(c3cccc(C(F)(F)F)c3)CC2)c2ccccc2O1 (stereo not drawn) | / | . | . | ? | ?
CC(=NNC(=S)N(Cc1ccccn1)Cc1ccccn1)c1cnccn1 | / | . | -90.2 | / | /
COc1ccc(NC(=O)CN(c2ccc(C)cc2)S(=O)(=O)c2c(C)nn(C)c2C)cc1OC | . | . | . | 15.8µM | ?
CCCn1c(SCC(=O)NCc2ccc(F)cc2)n[nH]c1=O | . | . | . | . | .
FC(F)(F)c1ccc(NC(=S)NCc2ccccc2)cc1 | . | . | . | 4.5µM | ?
Cc1ccc(C(F)(F)F)cc1NC(N)=S | . | . | . | . | .
Nc1[nH]n(-c2ccccc2)c(=O)c1N=Nc1ccc2c(c1)OCO2 | . | . | ? | ? | .
Cc1ccccc1-n1c(C)nc2ccccc21 | . | . | . | 11.2µM | .[0.365 µM]
Oc1ccc(Br)cc1C=Nc1ccc(Cl)cc1 | . | . | . | . | .
CCC1NC(=S)N(C2CCCCC2)C1=O (stereo not drawn) | . | . | . | 11µM | ?
CC(=O)N[C@@H](C)C(=O)N1CCN(S(=O)(=O)c2ccc(Cl)cc2)CC1 | . | . | . | . | .
COc1ccc(-c2noc(CCC(=O)Nc3cccnc3)n2)cc1OC | 8.91µM | . | . | . | .
O=c1c2c(nc3cc(-c4ccc(F)cc4)[nH]n13)CCCC2 | . | . | . | 8.9µM | 11µM
COc1ccccc1NC(=S)N(CCc1ccc(OC)c(OC)c1)Cc1ccccn1 | . | . | . | 11µM | .[10 µM]
CS(=O)(=O)c1ccc(S(=O)(=O)N2CCN(C(=O)C(O)c3ccccc3)CC2)cc1 (stereo not drawn) | / | . | . | / | /
CCCCC(=O)NC(c1ccccc1Cl)c1c(O)ccc2ccccc12 (stereo not drawn) | . | . | . | ? | .
N#Cc1cccc(CS(=O)(=O)c2nnnn2C2CCCCC2)c1 | / | / | / | . | .
CC1=CC(C)(C)NC(=S)N1c1ccccc1C | . | . | . | 2.2µM | .[10 µM]
CC1(C)NC(=O)N(CCC(=O)Nc2cc(C(F)(F)F)ccc2Cl)C1=O | / | . | . | / | /
Cc1sc2nc(CN(Cc3cccs3)C(=O)C3CC3)[nH]c(=O)c2c1C | ? | / | . | 11.2µM | .
COc1ccc2oc(=Nc3ccccc3)c(-c3nc4ccccc4[nH]3)cc2c1 | . | . | . | 10µM | ?
CC1=CC(C)(C)NC(=S)N1c1ccc(N(C)C)cc1 | / | . | . | / | /
CC(C)(C)OC(=O)N1CCC(NC(=O)c2[nH]cnc2C(=O)Nc2cccc(Cl)c2)CC1 | / | . | . | / | /
N#CC1=C(S)N(c2ccccc2)C2(CCCCC2)NC1=O | . | . | . | 13µM | ?
SMILES | PKM2 act | CtBP-E1A inh | Six1-Eya2 inh | RORg inh | VP16 counter
CCOc1ccc(NS(=O)(=O)c2ccc3c(c2)CCN3C(=O)C2CCC2)cc1 | . | . | . | . | .
O=C(NC(=S)NCc1ccccc1)c1ccccc1 | . | . | . | 3.16µM | ?
CCc1nc2c(OCc3ccc(C(F)(F)F)cc3)cccn2c1N(C=O)Cc1ccc(OC)cc1 | / | . | . | / | /
c1cnn(-c2cncc(-n3cccn3)n2)c1 | . | . | . | . | .
C/C(=N\Nc1ccccn1)c1ccc2c(c1)OCO2 | . | . | . | ? | ?
CN(C)c1nc(NCc2ccccc2)nc(N/N=C/c2ccc(Cl)cc2Cl)n1 | . | . | . | 2.2µM | .
Cc1cc(C)c2nc(SC(C)C(=O)NCC(=O)Nc3ccc(F)c(F)c3F)cc(C)c2c1 (stereo not drawn) | . | . | . | . | .
Cc1[nH]nc(-c2ccc(O)cc2O)c1Oc1ccccc1 | . | . | . | ? | ?
Fc1ccc(NC(=S)N2CCc3ccccc32)cc1 | . | / | . | 11µM | ?
CCc1cccc(CC)c1NC(=O)c1cccc(NC(=O)c2ccccc2)c1 | . | . | . | . | .
COc1ccc([N+](=O)[O-])cc1/C=N/NC(=O)Cc1ccccc1 | . | / | . | 7.9µM | ?
O=c1c2cc3c(nc2[nH]c(=S)n1-c1ccccc1)CCCC3 | . | . | . | 2.51µM | ?
